Test results as given in PubChem BioAssay AID1159580 (chemical genetic matrix, 2015).
Screen size: about 5,500 compounds; about 2,000 (36%) were called active. Inconclusive results (about 18%) are left out. Rule as the data show it: active = normalized growth mostly below about 0.91 (no sharp cut-off); inconclusive = no clear call, values can overlap the other calls; inactive = mostly above about 0.92. This is one part of the list.

Assay: chemical genetic growth profiling, strain panel (AID 1159580);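 also: tested at 20 µM; growth read once vehicle control cultures reached saturation at 30 °C; 1 = growth at the plate median or of vehicle wells; lower values mean less growth of the strain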
Details: growth OD

Measured: normalized growth

NC(N)=NS(=O)(=O)c1ccc(N)cc1
inactive: S. cerevisiae deletion strains, locus YJR066W, strain TOR1, stronger effect = lower value 0.909 | S. cerevisiae deletion strains, locus YKL009W, strain mrt4, stronger effect = lower value 0.993 | S. cerevisiae deletion strains, locus YKL068W, stronger effect = lower value 1 | S. cerevisiae deletion strains, locus YKL085W, strain MDH1 (second series), stronger effect = lower value 1.02 | S. cerevisiae deletion strains, locus YKL085W, strain MDH1, stronger effect = lower value 1.02 | S. cerevisiae deletion strains, locus YKL160W, strain elf1, stronger effect = lower value 0.996 | S. cerevisiae deletion strains, locus YKL190W, strain CNB1, stronger effect = lower value 1.01 | S. cerevisiae deletion strains, locus YKR001C, strain vps1, stronger effect = lower value 1.01 | S. cerevisiae deletion strains, locus YKR026C, strain gcn3, stronger effect = lower value 0.955 | S. cerevisiae deletion strains, locus YKR091W, strain srl3, stronger effect = lower value 0.991 | S. cerevisiae deletion strains, locus YLL001W, strain dnm1, stronger effect = lower value 0.998 | S. cerevisiae deletion strains, locus YLL026W, stronger effect = lower value 0.991 | S. cerevisiae deletion strains, locus YLL041C, strain sdh2, stronger effect = lower value 0.973 | S. cerevisiae deletion strains, locus YLR027C, strain aat2, stronger effect = lower value 0.974 | S. cerevisiae deletion strains, locus YLR039C, strain RIC1, stronger effect = lower value 1.02 | S. cerevisiae deletion strains, locus YLR058C, strain SHM2, stronger effect = lower value 1.02 | S. cerevisiae deletion strains, locus YLR102C, strain apc9, stronger effect = lower value 0.986 | S. cerevisiae deletion strains, locus YLR113W, strain HOG1, stronger effect = lower value 0.967 | S. cerevisiae deletion strains, locus YLR221C, strain rsa3, stronger effect = lower value 0.984 | S. cerevisiae deletion strains, locus YLR258W, strain gsy2, stronger effect = lower value 0.998 | S. cerevisiae deletion strains, locus YLR262C, strain YPT6 (second series), stronger effect = lower value 0.984 | S. cerevisiae deletion strains, locus YLR262C, strain YPT6, stronger effect = lower value 1.03 | S. cerevisiae deletion strains, locus YLR268W, strain sec22, stronger effect = lower value 0.996 | S. cerevisiae deletion strains, locus YLR320W, strain mms22, stronger effect = lower value 0.992 | S. cerevisiae deletion strains, locus YLR330W, strain CHS5, stronger effect = lower value 1.01 | S. cerevisiae deletion strains, locus YLR342W, strain FKS1 (second series), stronger effect = lower value 1.01 | S. cerevisiae deletion strains, locus YLR342W, strain FKS1, stronger effect = lower value 0.977 | S. cerevisiae deletion strains, locus YLR357W, strain rsc2, stronger effect = lower value 0.986 | S. cerevisiae deletion strains, locus YLR370C, strain arc18, stronger effect = lower value 0.981 | S. cerevisiae deletion strains, locus YLR371W, strain rom2, stronger effect = lower value 0.993 | S. cerevisiae deletion strains, locus YLR384C, strain iki3, stronger effect = lower value 0.995 | S. cerevisiae deletion strains, locus YLR418C, strain cdc73, stronger effect = lower value 0.994 | S. cerevisiae deletion strains, locus YML016C, strain PPZ1, stronger effect = lower value 1.01 | S. cerevisiae deletion strains, locus YML032C, strain rad52, stronger effect = lower value 0.987 | S. cerevisiae deletion strains, locus YML120C, strain ndi1, stronger effect = lower value 0.978 | S. cerevisiae deletion strains, locus YML124C, strain tub3, stronger effect = lower value 0.992 | S. cerevisiae deletion strains, locus YMR058W, strain fet3, stronger effect = lower value 0.984 | S. cerevisiae deletion strains, locus YMR078C, strain ctf18, stronger effect = lower value 0.997 | S. cerevisiae deletion strains, locus YMR125W, strain sto1, stronger effect = lower value 0.966 | S. cerevisiae deletion strains, locus YMR129W, stronger effect = lower value 0.997 | S. cerevisiae deletion strains, locus YMR205C, strain PFK2, stronger effect = lower value 1 | S. cerevisiae deletion strains, locus YMR223W, strain ubp8, stronger effect = lower value 0.996 | S. cerevisiae deletion strains, locus YMR231W, strain pep5, stronger effect = lower value 1 | S. cerevisiae deletion strains, locus YMR307W, strain GAS1, stronger effect = lower value 1.03 | S. cerevisiae deletion strains, locus YNL067W, strain RPL9B, stronger effect = lower value 1.03 | S. cerevisiae deletion strains, locus YNL071W, strain lat1, stronger effect = lower value 0.986 | S. cerevisiae deletion strains, locus YNL128W, strain TEP1, stronger effect = lower value 1.03 | S. cerevisiae deletion strains, locus YNL153C, strain GIM3, stronger effect = lower value 1.04 | S. cerevisiae deletion strains, locus YNL183C, strain NPR1, stronger effect = lower value 0.918 | S. cerevisiae deletion strains, locus YNL209W, strain ssb2, stronger effect = lower value 0.993 | S. cerevisiae deletion strains, locus YNL233W, strain BNI4, stronger effect = lower value 1.03 | S. cerevisiae deletion strains, locus YNL248C, strain rpa49, stronger effect = lower value 0.972 | S. cerevisiae deletion strains, locus YNL250W, strain rad50, stronger effect = lower value 0.987 | S. cerevisiae deletion strains, locus YNL271C, strain bni1, stronger effect = lower value 0.985 | S. cerevisiae deletion strains, locus YNL298W, strain CLA4, stronger effect = lower value 0.994 | S. cerevisiae deletion strains, locus YNL307C, strain MCK1, stronger effect = lower value 0.987 | S. cerevisiae deletion strains, locus YNL322C, strain KRE1 (second series), stronger effect = lower value 0.967 | S. cerevisiae deletion strains, locus YNR049C, strain mso1, stronger effect = lower value 0.981 | S. cerevisiae deletion strains, locus YNR052C, strain pop2, stronger effect = lower value 0.986 | S. cerevisiae deletion strains, locus YOL006C, strain TOP1, stronger effect = lower value 1.09 | S. cerevisiae deletion strains, locus YOL012C, strain htz1 0.841 | S. cerevisiae deletion strains, locus YOL147C, strain pex11, stronger effect = lower value 0.992 | S. cerevisiae deletion strains, locus YOR001W, strain rrp6, stronger effect = lower value 0.986 | S. cerevisiae deletion strains, locus YOR061W, strain CKA2, stronger effect = lower value 1.02 | S. cerevisiae deletion strains, locus YOR069W, strain VPS5, stronger effect = lower value 1.01 | S. cerevisiae deletion strains, locus YOR070C, strain gyp1, stronger effect = lower value 0.979 | S. cerevisiae deletion strains, locus YOR080W, strain dia2, stronger effect = lower value 0.985 | S. cerevisiae deletion strains, locus YOR083W, strain WHI5, stronger effect = lower value 0.979 | S. cerevisiae deletion strains, locus YOR106W, strain vam3, stronger effect = lower value 0.976 | S. cerevisiae deletion strains, locus YOR136W, strain idh2, stronger effect = lower value 0.986 | S. cerevisiae deletion strains, locus YOR144C, strain elg1, stronger effect = lower value 0.99 | S. cerevisiae deletion strains, locus YOR184W, strain ser1, stronger effect = lower value 1.02 | S. cerevisiae deletion strains, locus YOR231W, strain MKK1, stronger effect = lower value 0.98 | S. cerevisiae deletion strains, locus YOR265W, strain rbl2, stronger effect = lower value 0.979 | S. cerevisiae deletion strains, locus YOR270C, strain vph1, stronger effect = lower value 0.973 | S. cerevisiae deletion strains, locus YOR290C, strain snf2, stronger effect = lower value 0.992 | S. cerevisiae deletion strains, locus YOR316C, strain cot1, stronger effect = lower value 0.993 | S. cerevisiae deletion strains, locus YPL051W, strain arl3, stronger effect = lower value 0.997 | S. cerevisiae deletion strains, locus YPL055C, strain LGE1, stronger effect = lower value 1.07 | S. cerevisiae deletion strains, locus YPL078C, strain atp4, stronger effect = lower value 0.994 | S. cerevisiae deletion strains, locus YPL106C, strain sse1, stronger effect = lower value 0.953 | S. cerevisiae deletion strains, locus YPL240C, strain hsp82, stronger effect = lower value 0.991 | S. cerevisiae deletion strains, locus YPL256C, strain CLN2, stronger effect = lower value 0.953 | S. cerevisiae deletion strains, locus YPR119W, strain clb2, stronger effect = lower value 0.994 | S. cerevisiae deletion strains, locus YPR141C, strain kar3, stronger effect = lower value 0.997 | S. cerevisiae deletion strains, locus YPR163C, strain tif3, stronger effect = lower value 0.997 | S. cerevisiae deletion strains, locus YPR167C, strain met16, stronger effect = lower value 0.993 | S. cerevisiae deletion strains, strain wtn01, stronger effect = lower value 0.988 | S. cerevisiae strains, strain wild type, stronger effect = lower value 1.02
